This note sets out measurements from publication PMC10954555.

In test [1] the target is Large ribosomal subunit protein uL5 (UniProt P62913). The test is described as follows: cross-linking mass spectrometry; other.
The target in test [2] is Actin, cytoplasmic 2 (UniProt P63261). The test is described as follows: other; cross-linking mass spectrometry; other.
Test [3] concerns the target Bromodomain-containing protein 3 (UniProt Q15059). As to the kind of experiment: other; cross-linking mass spectrometry; other.
Test [4] has as its target DNA-directed RNA polymerase II subunit RPB3 (UniProt P19387). As to the kind of experiment: other; cross-linking mass spectrometry; other.
Test [5] has as its target DNA-directed RNA polymerase II subunit RPB1 (UniProt P24928). As to the kind of experiment: other; affinity purification or IP with mass spectrometry; other.
The target of test [6] is High mobility group nucleosome-binding domain-containing protein 3 (UniProt Q15651). The test is described as follows: other; cross-linking mass spectrometry; other.
Test [7] addresses Large ribosomal subunit protein eL34 (UniProt P49207). As to the kind of experiment: other; cross-linking mass spectrometry; other.
Test [8] has as its target Large ribosomal subunit protein eL8 (UniProt P62424). As to the kind of experiment: other; cross-linking mass spectrometry; other.
In test [9] the target is Large ribosomal subunit protein uL2 (UniProt P62917). As to the kind of experiment: other; cross-linking mass spectrometry; other.
For test [10], the target named is Large ribosomal subunit protein eL6 (UniProt Q02878). The test is described as follows: other; cross-linking mass spectrometry; other.
In test [11] the target is RNA polymerase II-associated factor 1 homolog (UniProt Q8N7H5). As to the kind of experiment: other; cross-linking mass spectrometry; other.
The target in test [12] is RNA-binding protein 8A (UniProt Q9Y5S9). As to the kind of experiment: other; cross-linking mass spectrometry; other.
For test [13], the target named is Replication factor C subunit 5 (UniProt P40937). As to the kind of experiment: other; cross-linking mass spectrometry; other.
Sequence of Replication factor C subunit 5 (P40937 whole entry): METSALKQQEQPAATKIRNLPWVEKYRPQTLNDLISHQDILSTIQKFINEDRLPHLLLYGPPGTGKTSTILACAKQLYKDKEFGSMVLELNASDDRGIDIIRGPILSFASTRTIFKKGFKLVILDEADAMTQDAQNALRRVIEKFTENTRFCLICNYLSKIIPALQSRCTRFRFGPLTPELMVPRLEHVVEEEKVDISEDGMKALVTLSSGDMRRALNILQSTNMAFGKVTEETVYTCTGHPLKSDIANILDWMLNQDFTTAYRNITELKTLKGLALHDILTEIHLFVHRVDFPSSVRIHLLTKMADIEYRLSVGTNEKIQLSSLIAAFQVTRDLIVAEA
Test [14] concerns the target Retinoblastoma-binding protein 5 (UniProt Q15291). The test is described as follows: other; cross-linking mass spectrometry; other.
Test [15] addresses Small ribosomal subunit protein eS6 (UniProt P62753). The test is described as follows: other; cross-linking mass spectrometry; other.
In test [16] the target is Small ribosomal subunit protein uS14 (UniProt P62273). The test is described as follows: other; cross-linking mass spectrometry; other.
In test [17] the target is Small ribosomal subunit protein uS7 (UniProt P46782). As to the kind of experiment: other; cross-linking mass spectrometry; other.
In test [18] the target is Ubiquitin-ribosomal protein eS31 fusion protein (UniProt P62979). As to the kind of experiment: other; cross-linking mass spectrometry; other.
For test [19], the target named is DNA-directed RNA polymerase II subunit RPB9 (UniProt P36954). The test is described as follows: other; affinity purification or IP with mass spectrometry; other.
Test [20] has as its target DNA-directed RNA polymerase II subunit RPB2 (UniProt P30876). As to the kind of experiment: other; affinity purification or IP with mass spectrometry; cross-linking mass spectrometry; other.
Test [21] deals with Actin, alpha skeletal muscle (UniProt P68133). As to the kind of experiment: cross-link between two proteins; cross-linking mass spectrometry; other.

Sequence of Histone-lysine N-methyltransferase 2A, Q03164 (Q03164 whole entry): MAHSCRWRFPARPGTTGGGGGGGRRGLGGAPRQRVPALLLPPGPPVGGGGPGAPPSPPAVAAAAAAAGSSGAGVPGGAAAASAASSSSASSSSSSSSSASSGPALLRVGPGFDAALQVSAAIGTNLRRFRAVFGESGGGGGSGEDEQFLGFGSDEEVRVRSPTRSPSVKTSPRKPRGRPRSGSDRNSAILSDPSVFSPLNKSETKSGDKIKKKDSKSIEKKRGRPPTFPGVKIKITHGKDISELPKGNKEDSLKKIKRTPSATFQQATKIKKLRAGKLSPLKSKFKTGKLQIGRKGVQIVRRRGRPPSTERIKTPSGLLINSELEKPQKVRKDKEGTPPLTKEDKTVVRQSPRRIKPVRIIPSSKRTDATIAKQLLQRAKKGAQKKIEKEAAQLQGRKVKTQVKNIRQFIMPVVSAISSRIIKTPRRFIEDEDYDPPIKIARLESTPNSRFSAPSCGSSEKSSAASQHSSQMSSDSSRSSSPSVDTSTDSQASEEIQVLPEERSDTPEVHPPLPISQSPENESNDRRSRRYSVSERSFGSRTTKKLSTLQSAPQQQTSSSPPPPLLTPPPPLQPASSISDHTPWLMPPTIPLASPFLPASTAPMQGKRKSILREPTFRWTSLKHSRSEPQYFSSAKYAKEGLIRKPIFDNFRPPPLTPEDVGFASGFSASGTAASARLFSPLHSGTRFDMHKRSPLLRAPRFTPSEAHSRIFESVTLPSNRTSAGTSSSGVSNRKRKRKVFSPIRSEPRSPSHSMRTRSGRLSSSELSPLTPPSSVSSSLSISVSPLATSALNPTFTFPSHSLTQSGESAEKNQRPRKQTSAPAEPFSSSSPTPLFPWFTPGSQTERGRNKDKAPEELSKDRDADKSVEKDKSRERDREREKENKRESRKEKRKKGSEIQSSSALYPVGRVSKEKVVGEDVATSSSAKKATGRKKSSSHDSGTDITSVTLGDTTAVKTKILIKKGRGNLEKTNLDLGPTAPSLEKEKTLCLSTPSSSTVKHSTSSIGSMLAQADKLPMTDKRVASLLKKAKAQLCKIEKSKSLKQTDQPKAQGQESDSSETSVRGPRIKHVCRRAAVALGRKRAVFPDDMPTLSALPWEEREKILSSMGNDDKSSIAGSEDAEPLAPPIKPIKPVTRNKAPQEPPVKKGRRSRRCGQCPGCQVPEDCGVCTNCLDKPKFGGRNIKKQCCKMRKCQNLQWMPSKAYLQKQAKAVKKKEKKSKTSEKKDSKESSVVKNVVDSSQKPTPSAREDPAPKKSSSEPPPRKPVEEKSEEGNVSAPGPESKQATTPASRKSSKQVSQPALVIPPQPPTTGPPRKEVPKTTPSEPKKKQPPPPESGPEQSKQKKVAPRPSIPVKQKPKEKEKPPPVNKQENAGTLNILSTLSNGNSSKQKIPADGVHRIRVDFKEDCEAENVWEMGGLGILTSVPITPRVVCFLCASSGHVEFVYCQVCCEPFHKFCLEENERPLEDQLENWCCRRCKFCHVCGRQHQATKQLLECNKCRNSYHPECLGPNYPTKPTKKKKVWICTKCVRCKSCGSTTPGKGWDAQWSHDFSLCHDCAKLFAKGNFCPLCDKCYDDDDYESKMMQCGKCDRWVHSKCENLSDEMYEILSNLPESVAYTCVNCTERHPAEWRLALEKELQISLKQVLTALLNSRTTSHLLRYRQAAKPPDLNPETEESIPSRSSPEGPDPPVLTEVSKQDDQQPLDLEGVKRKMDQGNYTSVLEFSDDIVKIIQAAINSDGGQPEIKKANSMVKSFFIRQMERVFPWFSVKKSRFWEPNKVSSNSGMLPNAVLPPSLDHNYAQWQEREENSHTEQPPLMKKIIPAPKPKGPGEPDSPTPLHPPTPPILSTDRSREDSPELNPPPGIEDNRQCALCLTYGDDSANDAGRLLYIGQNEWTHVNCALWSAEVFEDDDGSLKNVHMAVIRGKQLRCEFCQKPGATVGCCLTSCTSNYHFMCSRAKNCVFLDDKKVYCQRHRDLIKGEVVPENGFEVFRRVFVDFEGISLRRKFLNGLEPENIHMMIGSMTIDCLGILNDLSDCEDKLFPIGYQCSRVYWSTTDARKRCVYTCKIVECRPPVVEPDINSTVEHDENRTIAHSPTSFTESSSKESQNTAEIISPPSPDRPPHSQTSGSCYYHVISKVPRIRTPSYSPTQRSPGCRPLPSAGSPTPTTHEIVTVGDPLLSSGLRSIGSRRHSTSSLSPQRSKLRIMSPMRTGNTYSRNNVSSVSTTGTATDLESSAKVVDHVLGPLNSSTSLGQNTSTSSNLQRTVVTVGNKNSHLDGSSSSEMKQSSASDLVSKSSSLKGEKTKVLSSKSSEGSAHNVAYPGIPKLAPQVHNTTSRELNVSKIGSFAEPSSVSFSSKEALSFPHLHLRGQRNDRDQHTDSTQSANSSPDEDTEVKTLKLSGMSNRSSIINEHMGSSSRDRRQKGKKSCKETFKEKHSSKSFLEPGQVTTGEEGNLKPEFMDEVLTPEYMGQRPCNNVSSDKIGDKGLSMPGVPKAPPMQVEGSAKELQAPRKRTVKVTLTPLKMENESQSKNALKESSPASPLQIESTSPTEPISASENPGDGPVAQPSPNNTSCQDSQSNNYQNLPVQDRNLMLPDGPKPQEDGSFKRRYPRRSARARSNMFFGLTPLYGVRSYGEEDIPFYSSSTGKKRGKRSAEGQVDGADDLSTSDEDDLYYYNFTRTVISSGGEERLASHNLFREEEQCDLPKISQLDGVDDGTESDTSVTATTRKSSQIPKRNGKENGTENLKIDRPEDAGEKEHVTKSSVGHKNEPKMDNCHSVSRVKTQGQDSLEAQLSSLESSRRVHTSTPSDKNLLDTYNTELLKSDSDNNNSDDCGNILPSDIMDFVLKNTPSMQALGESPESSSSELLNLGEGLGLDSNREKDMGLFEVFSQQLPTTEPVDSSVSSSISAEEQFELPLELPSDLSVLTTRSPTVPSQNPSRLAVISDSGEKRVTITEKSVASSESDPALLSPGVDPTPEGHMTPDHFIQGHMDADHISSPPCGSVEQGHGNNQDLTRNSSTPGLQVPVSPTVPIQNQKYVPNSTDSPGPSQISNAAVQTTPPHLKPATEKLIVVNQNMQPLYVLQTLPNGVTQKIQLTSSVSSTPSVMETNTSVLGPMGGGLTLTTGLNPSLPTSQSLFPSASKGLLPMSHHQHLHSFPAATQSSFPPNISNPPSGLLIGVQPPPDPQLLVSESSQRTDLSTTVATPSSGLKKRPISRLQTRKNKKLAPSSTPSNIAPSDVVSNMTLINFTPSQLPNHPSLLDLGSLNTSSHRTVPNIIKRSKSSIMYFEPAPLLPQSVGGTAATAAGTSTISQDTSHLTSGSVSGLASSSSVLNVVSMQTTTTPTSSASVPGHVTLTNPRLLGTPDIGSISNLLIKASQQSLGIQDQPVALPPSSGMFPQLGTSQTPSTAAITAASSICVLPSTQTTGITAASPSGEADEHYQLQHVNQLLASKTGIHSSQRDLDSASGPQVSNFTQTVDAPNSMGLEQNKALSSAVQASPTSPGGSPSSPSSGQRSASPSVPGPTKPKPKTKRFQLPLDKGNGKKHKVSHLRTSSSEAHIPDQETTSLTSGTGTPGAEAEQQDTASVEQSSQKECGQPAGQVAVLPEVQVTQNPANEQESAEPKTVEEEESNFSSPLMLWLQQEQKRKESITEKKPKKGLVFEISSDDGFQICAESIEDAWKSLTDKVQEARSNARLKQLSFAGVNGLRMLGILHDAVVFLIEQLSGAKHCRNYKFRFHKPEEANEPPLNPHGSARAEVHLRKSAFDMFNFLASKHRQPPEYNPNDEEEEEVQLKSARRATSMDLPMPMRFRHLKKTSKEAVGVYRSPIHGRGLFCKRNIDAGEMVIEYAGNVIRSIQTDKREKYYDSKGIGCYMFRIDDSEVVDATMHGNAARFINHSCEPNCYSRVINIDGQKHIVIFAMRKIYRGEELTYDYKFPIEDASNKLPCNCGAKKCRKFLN
Sequence of Replication factor C subunit 4, P35249 (P35249 whole entry): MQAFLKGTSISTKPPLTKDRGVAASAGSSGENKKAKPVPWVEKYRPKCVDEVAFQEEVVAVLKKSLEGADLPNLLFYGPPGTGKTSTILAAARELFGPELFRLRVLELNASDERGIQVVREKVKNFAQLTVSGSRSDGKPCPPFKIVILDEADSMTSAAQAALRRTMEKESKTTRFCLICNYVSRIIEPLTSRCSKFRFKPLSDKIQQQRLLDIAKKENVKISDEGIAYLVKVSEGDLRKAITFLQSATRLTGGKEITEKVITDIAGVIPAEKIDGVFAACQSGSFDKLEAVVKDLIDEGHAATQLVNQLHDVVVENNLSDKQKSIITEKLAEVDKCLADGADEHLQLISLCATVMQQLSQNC

Consider “Large ribosomal subunit protein uL1, P62906”, for which, in test [1], the “listed as a hit” value is “yes”. For the substance Actin, cytoplasmic 1, P60709, in [2], the “listed as a hit” value is “yes”. “Bromodomain-containing protein 4, O60885”: the “listed as a hit” value in [3] is “yes”. Take “DNA-directed RNA polymerase II subunit RPB4, O15514”: the “listed as a hit” value in test [4] and in test [5] was “yes” each time. For “Non-histone chromosomal protein HMG-17, P05204”, the “listed as a hit” value in [6] is listed as “yes”.

“Large ribosomal subunit protein uL4, P36578”: the “listed as a hit” value in test [7], in test [8] and in [9] was “yes” in each case. Consider “Large ribosomal subunit protein eL32, P62910”, for which the “listed as a hit” value in [10] is listed as “yes”. As for Parafibromin, Q6P1J9, the “listed as a hit” value in test [11] was “yes”. Still for that read-out and setting: in the case of “RNA polymerase-associated protein CTR9 homolog, Q6PD62” it was “yes”.

“Eukaryotic initiation factor 4A-III, P38919”: the “listed as a hit” value in test [12] is reported as “yes”. With Replication factor C subunit 4, P35249, in [13], the “listed as a hit” value is reported as “yes”. As for “Histone-lysine N-methyltransferase 2A, Q03164”, the “listed as a hit” value in test [14] was “yes”. As to “Small ribosomal subunit protein uS17, P62280”, the “listed as a hit” value in test [15] is recorded as “yes”. Consider “Small ribosomal subunit protein uS10, P60866”, for which the “listed as a hit” value in test [16] was “yes”. For “Small ribosomal subunit protein eS19, P39019”, in test [17], the “listed as a hit” value is “yes”. Regarding “Small ribosomal subunit protein eS1, P61247”, the “listed as a hit” value in [18] is reported as “yes”. Same read-out and setting: in the case of “Small ribosomal subunit protein uS7, P46782” it was “yes”.

For the substance “DNA-directed RNA polymerase II subunit RPB1, P24928”, the “listed as a hit” value in [19] and in test [20] was “yes” throughout. For Actin, cytoplasmic 2, P63261, in [21], the “listed as a hit” value is recorded as “yes”.
